# Results reported in ChEMBL document CHEMBL1961873, “Compounds: GSK PKIS; Assays: Nanosyn kinase panel” (2012).
# Experiments:
# [1] = molecular target: Sphingosine kinase 1 (Homo sapiens) (UniProt Q9NYA1); details: at 1 µM;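 further: mean SPHK1 inhibition value reported from the GSK PKIS kinase panel screen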
# [2] = molecular target: T1, Sphingosine kinase 2 (Homo sapiens) (UniProt Q9NRA0); details: at 0.1 µM
# T1 sequence (whole entry): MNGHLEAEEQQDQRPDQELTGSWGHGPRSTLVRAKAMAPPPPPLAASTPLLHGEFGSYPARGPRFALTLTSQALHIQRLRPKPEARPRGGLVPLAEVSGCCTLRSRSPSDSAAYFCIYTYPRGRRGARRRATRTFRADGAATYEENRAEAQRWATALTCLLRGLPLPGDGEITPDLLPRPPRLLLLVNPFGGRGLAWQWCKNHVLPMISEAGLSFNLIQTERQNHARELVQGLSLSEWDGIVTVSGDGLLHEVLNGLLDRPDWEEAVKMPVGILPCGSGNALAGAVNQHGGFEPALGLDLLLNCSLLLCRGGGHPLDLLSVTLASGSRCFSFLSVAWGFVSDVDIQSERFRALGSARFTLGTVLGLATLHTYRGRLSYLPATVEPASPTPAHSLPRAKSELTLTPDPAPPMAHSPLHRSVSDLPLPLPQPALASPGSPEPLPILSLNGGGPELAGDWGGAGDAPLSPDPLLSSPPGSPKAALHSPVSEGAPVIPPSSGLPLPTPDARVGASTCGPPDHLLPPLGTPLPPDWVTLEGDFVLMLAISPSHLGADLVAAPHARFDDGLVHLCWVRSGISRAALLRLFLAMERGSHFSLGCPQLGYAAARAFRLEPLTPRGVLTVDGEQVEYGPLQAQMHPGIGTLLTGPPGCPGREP
# [3] = molecular target: Casein kinase II subunit alpha (Homo sapiens) (UniProt P68400); details: at 0.1 µM
# [4] = molecular target: Casein kinase II subunit alpha (Homo sapiens) (UniProt P68400); details: at 1 µM
# [5] = molecular target: T2, Inhibitor of nuclear factor kappa-B kinase subunit alpha (Homo sapiens) (UniProt O15111); details: at 0.1 µM
# T2 sequence (whole entry): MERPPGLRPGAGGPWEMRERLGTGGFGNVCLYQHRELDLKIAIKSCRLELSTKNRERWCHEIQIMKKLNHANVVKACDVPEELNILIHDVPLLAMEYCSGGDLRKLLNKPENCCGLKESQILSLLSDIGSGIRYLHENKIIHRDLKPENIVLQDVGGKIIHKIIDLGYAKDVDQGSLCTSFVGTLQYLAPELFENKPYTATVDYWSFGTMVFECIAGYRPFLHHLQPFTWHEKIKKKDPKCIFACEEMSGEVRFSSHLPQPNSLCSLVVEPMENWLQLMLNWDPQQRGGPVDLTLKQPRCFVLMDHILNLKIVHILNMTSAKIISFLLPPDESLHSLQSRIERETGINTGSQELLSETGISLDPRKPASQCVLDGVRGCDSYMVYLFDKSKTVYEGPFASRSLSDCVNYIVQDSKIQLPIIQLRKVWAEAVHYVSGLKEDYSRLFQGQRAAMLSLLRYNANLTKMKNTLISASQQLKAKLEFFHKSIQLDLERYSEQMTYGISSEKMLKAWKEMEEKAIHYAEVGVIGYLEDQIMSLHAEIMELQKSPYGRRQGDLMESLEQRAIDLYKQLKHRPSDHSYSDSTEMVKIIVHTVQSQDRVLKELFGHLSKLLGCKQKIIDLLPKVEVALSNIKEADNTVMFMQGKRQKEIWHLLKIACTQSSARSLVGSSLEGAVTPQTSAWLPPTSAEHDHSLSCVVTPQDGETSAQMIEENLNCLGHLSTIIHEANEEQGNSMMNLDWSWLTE
# [6] = molecular target: T2, Inhibitor of nuclear factor kappa-B kinase subunit alpha (Homo sapiens); details: at 1 µM
# [7] = molecular target: T3, Inhibitor of nuclear factor kappa-B kinase subunit beta (Homo sapiens) (UniProt O14920); details: at 0.1 µM
# T3 sequence (whole entry): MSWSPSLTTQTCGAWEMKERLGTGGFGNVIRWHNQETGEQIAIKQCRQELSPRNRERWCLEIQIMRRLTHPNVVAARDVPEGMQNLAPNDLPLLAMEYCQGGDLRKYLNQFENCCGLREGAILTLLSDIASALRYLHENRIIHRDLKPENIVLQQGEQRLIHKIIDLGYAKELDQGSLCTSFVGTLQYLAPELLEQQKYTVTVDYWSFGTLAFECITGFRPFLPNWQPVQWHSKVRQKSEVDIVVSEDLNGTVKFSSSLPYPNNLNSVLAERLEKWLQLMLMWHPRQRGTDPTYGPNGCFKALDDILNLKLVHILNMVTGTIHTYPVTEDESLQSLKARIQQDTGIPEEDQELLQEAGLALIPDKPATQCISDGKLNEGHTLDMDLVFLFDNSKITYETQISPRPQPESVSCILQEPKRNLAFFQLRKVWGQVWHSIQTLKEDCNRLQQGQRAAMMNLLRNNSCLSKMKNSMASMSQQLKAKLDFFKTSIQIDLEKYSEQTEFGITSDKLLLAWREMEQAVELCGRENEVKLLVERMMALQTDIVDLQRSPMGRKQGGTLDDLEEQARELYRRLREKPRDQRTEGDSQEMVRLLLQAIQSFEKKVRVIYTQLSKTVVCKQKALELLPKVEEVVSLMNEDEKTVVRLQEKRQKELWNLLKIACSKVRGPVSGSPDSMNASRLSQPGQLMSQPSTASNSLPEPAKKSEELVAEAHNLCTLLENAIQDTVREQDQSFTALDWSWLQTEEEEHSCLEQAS
# [8] = molecular target: T3, Inhibitor of nuclear factor kappa-B kinase subunit beta (Homo sapiens); details: at 1 µM
# [9] = molecular target: T4, Inhibitor of nuclear factor kappa-B kinase subunit epsilon (Homo sapiens) (UniProt Q14164); details: at 0.1 µM
# T4 sequence (whole entry): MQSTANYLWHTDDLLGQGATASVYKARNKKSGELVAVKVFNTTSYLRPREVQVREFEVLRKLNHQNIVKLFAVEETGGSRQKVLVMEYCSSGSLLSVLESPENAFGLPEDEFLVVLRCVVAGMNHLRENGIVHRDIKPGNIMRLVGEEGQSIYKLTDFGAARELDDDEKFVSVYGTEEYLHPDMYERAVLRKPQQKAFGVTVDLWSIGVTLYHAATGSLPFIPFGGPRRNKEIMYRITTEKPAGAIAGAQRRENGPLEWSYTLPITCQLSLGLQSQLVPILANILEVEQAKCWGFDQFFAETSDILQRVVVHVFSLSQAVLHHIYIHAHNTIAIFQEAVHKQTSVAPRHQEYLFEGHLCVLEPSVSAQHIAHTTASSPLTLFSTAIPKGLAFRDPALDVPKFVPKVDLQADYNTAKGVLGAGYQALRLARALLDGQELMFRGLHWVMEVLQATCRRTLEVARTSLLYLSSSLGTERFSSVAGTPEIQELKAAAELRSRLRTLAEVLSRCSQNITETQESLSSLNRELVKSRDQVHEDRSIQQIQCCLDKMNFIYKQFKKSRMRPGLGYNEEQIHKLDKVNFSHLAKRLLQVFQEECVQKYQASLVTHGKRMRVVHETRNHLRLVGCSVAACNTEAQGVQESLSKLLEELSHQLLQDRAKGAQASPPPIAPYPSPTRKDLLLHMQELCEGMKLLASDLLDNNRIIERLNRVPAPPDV
# [10] = molecular target: T4, Inhibitor of nuclear factor kappa-B kinase subunit epsilon (Homo sapiens); details: at 1 µM
# [11] = molecular target: T5, Serine/threonine-protein kinase Nek1 (Homo sapiens) (UniProt Q96PY6); details: at 0.1 µM
# T5 sequence (whole entry): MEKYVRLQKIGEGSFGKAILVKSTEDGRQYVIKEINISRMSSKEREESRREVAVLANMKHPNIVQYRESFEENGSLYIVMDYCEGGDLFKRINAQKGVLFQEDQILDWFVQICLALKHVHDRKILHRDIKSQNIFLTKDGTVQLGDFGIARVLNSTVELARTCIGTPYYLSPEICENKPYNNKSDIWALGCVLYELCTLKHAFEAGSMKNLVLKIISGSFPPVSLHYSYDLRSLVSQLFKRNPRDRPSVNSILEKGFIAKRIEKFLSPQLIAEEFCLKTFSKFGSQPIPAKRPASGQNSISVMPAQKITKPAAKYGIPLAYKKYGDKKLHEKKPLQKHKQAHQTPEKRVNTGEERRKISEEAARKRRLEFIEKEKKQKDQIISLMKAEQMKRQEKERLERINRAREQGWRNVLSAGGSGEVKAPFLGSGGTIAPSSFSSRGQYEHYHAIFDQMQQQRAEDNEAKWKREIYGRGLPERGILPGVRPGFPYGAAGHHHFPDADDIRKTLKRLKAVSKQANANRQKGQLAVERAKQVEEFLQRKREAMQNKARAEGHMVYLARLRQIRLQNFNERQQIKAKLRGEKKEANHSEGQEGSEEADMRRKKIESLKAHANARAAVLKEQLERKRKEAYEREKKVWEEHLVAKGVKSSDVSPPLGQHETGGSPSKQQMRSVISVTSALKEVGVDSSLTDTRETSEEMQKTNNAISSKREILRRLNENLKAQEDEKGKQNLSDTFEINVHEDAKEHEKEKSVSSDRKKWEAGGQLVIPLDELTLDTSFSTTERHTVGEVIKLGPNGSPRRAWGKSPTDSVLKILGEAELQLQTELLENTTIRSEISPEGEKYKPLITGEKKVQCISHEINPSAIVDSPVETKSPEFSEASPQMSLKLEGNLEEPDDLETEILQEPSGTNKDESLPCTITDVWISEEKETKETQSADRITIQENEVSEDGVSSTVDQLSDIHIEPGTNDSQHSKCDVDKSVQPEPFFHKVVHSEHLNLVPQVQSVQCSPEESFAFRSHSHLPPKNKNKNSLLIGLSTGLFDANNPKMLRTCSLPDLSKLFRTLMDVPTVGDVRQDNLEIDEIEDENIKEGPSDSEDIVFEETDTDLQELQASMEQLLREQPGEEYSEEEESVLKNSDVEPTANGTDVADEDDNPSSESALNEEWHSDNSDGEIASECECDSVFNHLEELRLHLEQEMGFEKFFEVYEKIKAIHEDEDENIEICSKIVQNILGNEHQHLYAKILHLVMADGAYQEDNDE
# [12] = molecular target: T5, Serine/threonine-protein kinase Nek1 (Homo sapiens); details: at 1 µM
# [13] = molecular target: T6, Serine/threonine-protein kinase Nek2 (Homo sapiens) (UniProt P51955); details: at 0.1 µM
# T6 sequence (whole entry): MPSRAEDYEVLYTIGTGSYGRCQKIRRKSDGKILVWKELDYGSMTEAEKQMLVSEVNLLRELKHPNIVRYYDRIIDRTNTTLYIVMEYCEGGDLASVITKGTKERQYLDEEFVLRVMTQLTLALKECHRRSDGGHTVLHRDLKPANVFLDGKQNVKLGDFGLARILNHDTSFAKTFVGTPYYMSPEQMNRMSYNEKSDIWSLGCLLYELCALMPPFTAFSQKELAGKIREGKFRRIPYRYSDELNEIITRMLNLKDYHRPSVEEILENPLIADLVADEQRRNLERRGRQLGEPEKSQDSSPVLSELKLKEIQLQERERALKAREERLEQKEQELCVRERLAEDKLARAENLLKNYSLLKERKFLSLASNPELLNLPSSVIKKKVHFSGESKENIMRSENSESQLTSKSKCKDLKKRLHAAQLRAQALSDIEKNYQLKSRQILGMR
# [14] = molecular target: T6, Serine/threonine-protein kinase Nek2 (Homo sapiens); details: at 1 µM
# [15] = molecular target: Serine/threonine-protein kinase Nek6 (Homo sapiens) (UniProt Q9HC98); details: at 0.1 µM
# [16] = molecular target: Serine/threonine-protein kinase Nek6 (Homo sapiens) (UniProt Q9HC98); details: at 1 µM
# [17] = molecular target: Serine/threonine-protein kinase Nek7 (Homo sapiens) (UniProt Q8TDX7); details: at 0.1 µM
# [18] = molecular target: Serine/threonine-protein kinase Nek7 (Homo sapiens) (UniProt Q8TDX7); details: at 1 µM
# [19] = molecular target: T7, Serine/threonine-protein kinase Nek9 (Homo sapiens) (UniProt Q8TD19); details: at 0.1 µM;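 further: reported value is the mean percent inhibition of NEK9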
# T7 sequence (whole entry): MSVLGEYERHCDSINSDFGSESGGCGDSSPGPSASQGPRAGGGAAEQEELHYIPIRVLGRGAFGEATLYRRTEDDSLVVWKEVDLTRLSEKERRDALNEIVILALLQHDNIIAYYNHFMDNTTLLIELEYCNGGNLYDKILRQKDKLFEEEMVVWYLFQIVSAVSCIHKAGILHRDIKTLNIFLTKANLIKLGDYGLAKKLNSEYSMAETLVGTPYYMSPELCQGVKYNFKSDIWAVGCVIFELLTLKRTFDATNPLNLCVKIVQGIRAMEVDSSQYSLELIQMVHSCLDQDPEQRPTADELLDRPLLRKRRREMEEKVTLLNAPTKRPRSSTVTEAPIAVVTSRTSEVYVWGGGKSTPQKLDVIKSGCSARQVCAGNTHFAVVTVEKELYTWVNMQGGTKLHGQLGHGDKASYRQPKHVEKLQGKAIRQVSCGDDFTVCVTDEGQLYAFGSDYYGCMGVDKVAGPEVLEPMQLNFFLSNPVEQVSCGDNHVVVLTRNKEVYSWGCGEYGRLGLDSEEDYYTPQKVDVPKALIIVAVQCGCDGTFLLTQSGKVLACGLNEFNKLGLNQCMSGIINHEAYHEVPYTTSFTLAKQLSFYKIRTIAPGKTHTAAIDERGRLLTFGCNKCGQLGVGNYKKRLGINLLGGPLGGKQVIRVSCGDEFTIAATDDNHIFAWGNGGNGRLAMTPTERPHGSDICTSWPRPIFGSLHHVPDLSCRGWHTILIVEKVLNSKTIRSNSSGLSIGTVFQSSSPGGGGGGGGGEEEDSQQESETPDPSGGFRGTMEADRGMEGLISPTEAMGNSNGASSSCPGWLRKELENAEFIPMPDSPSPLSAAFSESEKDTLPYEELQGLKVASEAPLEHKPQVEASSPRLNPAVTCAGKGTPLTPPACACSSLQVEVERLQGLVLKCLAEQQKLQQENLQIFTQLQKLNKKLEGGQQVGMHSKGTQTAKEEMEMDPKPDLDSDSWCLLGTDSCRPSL
# [20] = molecular target: T1, Sphingosine kinase 2 (Homo sapiens); details: at 1 µM
# Chain of Casein kinase II subunit alpha (Homo sapiens) (P68400 whole entry, looked up): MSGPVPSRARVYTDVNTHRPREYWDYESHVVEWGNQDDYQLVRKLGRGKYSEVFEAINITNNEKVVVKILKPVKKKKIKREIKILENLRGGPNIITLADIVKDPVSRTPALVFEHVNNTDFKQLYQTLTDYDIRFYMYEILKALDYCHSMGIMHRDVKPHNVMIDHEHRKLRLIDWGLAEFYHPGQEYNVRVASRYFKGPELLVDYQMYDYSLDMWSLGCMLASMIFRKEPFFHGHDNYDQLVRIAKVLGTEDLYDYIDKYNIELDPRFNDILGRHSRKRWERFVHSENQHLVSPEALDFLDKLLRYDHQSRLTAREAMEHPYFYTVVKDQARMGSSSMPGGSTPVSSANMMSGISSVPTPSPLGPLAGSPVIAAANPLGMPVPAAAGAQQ
# Chain of Serine/threonine-protein kinase Nek7 (Homo sapiens) (Q8TDX7 whole entry, looked up): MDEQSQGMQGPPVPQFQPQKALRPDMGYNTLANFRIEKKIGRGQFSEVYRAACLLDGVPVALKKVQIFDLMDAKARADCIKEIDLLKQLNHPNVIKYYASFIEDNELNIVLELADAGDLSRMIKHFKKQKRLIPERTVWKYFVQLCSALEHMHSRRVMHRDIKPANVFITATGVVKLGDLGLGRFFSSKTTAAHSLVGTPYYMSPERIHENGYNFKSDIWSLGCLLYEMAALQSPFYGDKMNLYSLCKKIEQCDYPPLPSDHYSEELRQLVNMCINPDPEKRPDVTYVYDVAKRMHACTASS
# Chain of Serine/threonine-protein kinase Nek6 (Homo sapiens) (Q9HC98 whole entry): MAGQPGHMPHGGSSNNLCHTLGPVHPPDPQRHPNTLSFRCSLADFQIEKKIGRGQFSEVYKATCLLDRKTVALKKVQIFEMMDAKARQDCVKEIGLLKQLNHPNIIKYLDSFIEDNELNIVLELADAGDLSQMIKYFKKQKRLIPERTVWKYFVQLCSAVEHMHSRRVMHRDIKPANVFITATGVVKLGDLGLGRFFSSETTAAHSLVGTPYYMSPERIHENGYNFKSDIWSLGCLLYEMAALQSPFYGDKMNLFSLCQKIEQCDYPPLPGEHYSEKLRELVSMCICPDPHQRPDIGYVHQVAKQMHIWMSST
# Chain of Sphingosine kinase 1 (Homo sapiens) (Q9NYA1 whole entry): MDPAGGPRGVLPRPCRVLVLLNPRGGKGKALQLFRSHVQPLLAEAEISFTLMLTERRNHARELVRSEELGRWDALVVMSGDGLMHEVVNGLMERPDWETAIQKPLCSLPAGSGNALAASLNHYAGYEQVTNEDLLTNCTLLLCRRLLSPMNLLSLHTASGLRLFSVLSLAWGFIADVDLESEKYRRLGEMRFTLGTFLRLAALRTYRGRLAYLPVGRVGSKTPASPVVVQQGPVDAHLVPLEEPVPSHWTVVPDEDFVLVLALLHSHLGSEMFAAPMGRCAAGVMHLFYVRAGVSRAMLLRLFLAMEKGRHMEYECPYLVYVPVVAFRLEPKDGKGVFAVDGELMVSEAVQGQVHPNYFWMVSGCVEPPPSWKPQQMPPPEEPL
SMILES,inhibition [1] [%],inhibition [2] [%],inhibition [3] [%],inhibition [4] [%],inhibition [5] [%],inhibition [6] [%],inhibition [7] [%],inhibition [8] [%],inhibition [9] [%],inhibition [10] [%],inhibition [11] [%],inhibition [12] [%],inhibition [13] [%],inhibition [14] [%],inhibition [15] [%],inhibition [16] [%],inhibition [17] [%],inhibition [18] [%],inhibition [19] [%],inhibition [20] [%]
[O-][S+]1CCN(Cc2ccc(-c3ccc4ncnc(Nc5ccc(OCc6ccccc6)c(F)c5)c4c3)o2)CC1,-3.44,0.02,-1.48,1.56,1.7,1.1,4.51,-0.14,3.11,1.45,1.95,2.41,3.45,3.23,1.87,-0.69,2.33,2.07,5.9,–
COc1ccc(-c2ccncc2)cc1C(N)=O,-0.74,0.88,–,4.44,2.55,9.39,4.74,7.06,5.87,6.43,3.59,6.47,5.42,6.48,-0.26,1.43,3.68,8.72,4.72,-0.67
